TRb SRC2 PPI: qHTS for Inhibitors of the Interaction of Thyroid Hormone Receptor and Steroid Receptor Coregulator 2; Thyroid hormone receptor beta (Homo sapiens), P10828; TRbeta-SRC2 peptide binding, fluorescence polarization; receptor liganded with 1 µM T3; Potency, µM (series often up to 106 µM), for the others: at the top dose activity change, negative = inhibition, actives largely listed as inhibitors; 280,000 tested, 0.065% active; AID 1469, 2008;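 further: plate controls were bound peptide for no effect and peptide without receptor for full effect; nearly all actives have a fitted effect of over 50% in size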
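Fluorescence polarization of 20 nM Texas Red SRC2 peptide with 0.6 uM human TRb ligand-binding domain, in Tris buffer with 1uM T3 and 5% DMSO. Incubated 5 hr ambient; normalized to unbound and bound controls.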
TR SRC2 fluor cs: Total Fluorescence Counterscreen for Inhibitors of the Interaction of Thyroid Hormone Receptor and Steroid Receptor Coregulator 2 | TRb/SRC2 Texas Red total fluorescence interference | Potency, µM (titrated, usually from 106 µM), without a hit: top-dose fluorescence change, negative = quenching | 280,000 tested, 0.29% active; active means well fitted curve in either direction with a large enough effect; inconclusive means small, poorly fitted or top-dose-only effect; further: on the % scale 0 is the no-effect control and ±100 the full control effect
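Human TRb ligand-binding domain at 0.6 uM with 20 nM Texas Red SRC2 peptide in Tris buffer containing 1 uM T3 and 5% DMSO, incubated with compound 5 h at ambient temperature. Total fluorescence (555/632 nm) calculated as parallel + 2 × perpendicular.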
RGS12 GoLoco inh: qHTS Assay for Inhibitors of RGS12 GoLoco Motif Activity (Red Fluorophore); Potency, µM (titrated, usually from 61.6 µM), without a hit: top-dose activity, negative = inhibition, usual class: inhibitors; 230,000 tested, 0.44% active; Gai1:RGS12 GoLoco peptide FP, rhodamine, 10 min; Guanine nucleotide-binding protein G(i) subunit alpha-1 (Homo sapiens), P63096; active means well fitted inhibition curve with a large enough effect, not every such curve was filed as active; inactive means no such curve, though single readings can be large or run the other way; further: on the % scale 0 is the no-effect control and ±100 the full control effect; nearly all actives have a fitted effect of over 30% in size
Apoferritin bind: qHTS Assay for Identification of Novel General Anesthetics; Ferritin light chain (Equus caballus), P02791; apoferritin/1-aminoanthracene competitive binding, fluorescence; Potency, µM (top dose mostly 77.5 µM), for inactives: top-dose activity change, negative = displacement, usual class: inhibitors; 350,000 tested, 0.074% active; further: on the % scale 0 is the no-effect control and ±100 the full control effect; nearly all actives have a fitted effect of over 20% in size
Target sequence (P02791 2-175 limits assumed): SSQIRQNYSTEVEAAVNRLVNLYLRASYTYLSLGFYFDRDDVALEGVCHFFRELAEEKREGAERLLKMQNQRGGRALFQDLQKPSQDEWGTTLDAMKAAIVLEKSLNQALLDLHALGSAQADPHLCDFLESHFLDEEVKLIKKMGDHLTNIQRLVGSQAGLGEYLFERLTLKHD
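10 uM apoferritin + 50% sat. 1-AMA, PBS; cpd 10 min RT; Ex380/Em535 endpoint; normalized to free probe vs complex; 4-param Hill fit; propofol titration as pos. ctrl.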
ERG-DNA inh: qHTS for Small Molecule Inhibitors of the ERG Ets/DNA interaction; Potency, µM (titrated, usually from 76.9 µM), without a hit: at the highest dose FP activity, negative = inhibition, most hits filed as inhibitors; 370,000 tested, 0.028% active; fluorescence polarization, His-ERG Ets domain / labelled DNA; active means well fitted inhibition curve with a large enough effect in the polarisation, with a control signal flat; inconclusive means small, poorly fitted or top-dose-only effect, or effect the other way, or a change in a side signal; inactive means no such curve, though single readings can be large or run the other way; the % refers to the polarisation;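 further: polarization taken with two DNA probes labelled with fluorescein and Texas red; % of control where 0% means no effect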
Target sequence (P11308 whole entry, looked up, the tested form may be a part): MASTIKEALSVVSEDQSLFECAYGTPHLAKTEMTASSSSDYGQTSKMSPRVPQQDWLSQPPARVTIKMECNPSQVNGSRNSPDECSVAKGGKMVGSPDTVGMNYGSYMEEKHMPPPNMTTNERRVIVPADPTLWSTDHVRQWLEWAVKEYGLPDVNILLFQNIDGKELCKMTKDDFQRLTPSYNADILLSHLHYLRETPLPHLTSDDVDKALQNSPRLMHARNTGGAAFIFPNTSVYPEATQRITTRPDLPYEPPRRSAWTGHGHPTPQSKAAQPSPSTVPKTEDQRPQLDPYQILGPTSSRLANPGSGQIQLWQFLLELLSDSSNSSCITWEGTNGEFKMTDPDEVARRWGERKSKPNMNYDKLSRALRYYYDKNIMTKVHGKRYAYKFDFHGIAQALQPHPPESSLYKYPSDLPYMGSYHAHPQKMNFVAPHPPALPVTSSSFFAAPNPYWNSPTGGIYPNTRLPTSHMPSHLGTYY
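His-tagged ERG Ets domain (1 uM in the protein solution; 300mM KCl, 50mM Tris-HCl, 1mM EDTA, 1mM DTT, pH 7.5) received compound, then a probe mix of 5 nM fluorescein-DNA and 100nM Texas-615-DNA. Fluorescence polarization was read for both dyes.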
Active calls of the source: *; i = inactive; ? = inconclusive; . = not tested or not shown; ! = not active in a repeat; [ ] = another dose, or the depositor's remark. A selection: hits, their analogues and other compounds. The true share with any hit is near 0.44%. Unless noted, the call rests on the fitted dose curve; in most records, active means well fitted curve in the direction sought with a large enough effect; inconclusive means small, poorly fitted or top-dose-only effect, or another doubt; inactive means no such curve, though single readings can be large; an effect the other way counts as inactive or inconclusive. Potency means the concentration at half of the fitted maximal effect.

SMILES | TRb SRC2 PPI | TR SRC2 fluor cs | RGS12 GoLoco inh | Apoferritin bind | ERG-DNA inh
COc1ccc2c3c(cccc13)C(=O)CC2 | . | . | . | 64% | 28µM*
NCCc1nnc(SCc2c(F)cccc2Cl)o1 | 8% | -4% | 2% | ? | 0%
O=C(Cn1cc2c(n1)CCCC2)NCc1ccccn1 | -4% | 3% | 16µM* | 3% | ?
CC(C)(O)C1Cc2cc(/C=C/C(=O)O)c(O)cc2O1 (centres undefined) | 1% | -5% | 28µM* | -7% | -25%
C/C(Cc1ccccc1)=N\NC(=O)CNC(=O)c1ccc(Cl)cc1 | 3% | -2% | -18% | -19% | 6%
O=[N+]([O-])c1ccc(CNc2ccc(Cl)cc2)s1 | . | . | . | 14µM* | 5%
COc1ccccc1N1CCN(C(=O)CCNS(=O)(=O)c2ccc(Br)s2)CC1 | 5% | -5% | -2% | ? | 12%
Cc1ccc(Cl)cc1N1CCN(S(=O)(=O)c2ccc3c(c2)CC(C)N3C(=O)C2CCC2)CC1 (centres undefined) | -13% | 16µM*[quencher] | . | -5% | 1%
Cc1cc(NC(=O)Cn2nnc3sc4c(c3c2=O)CCCC4)no1 | -1% | 0% | 6% | ? | -5%
O=C(Cn1c2[n+](c3ccc(C(F)(F)F)cc31)CCCCC2)Nc1ccccc1 | -12% | -4% | 3.2µM* | -15% | 0%
O=S(=O)(O)c1cc(O)c2c(O)c(N=Nc3cccc4ccccc34)c(S(=O)(=O)O)cc2c1 | . | . | 44%[14.2 µM] | . | .
CC1=C(C)/C(=N\OS(=O)(=O)c2ccccc2)C=CC1=O | 4% | -1% | -8% | 28µM* | 1%
O=C(CS(=O)(=O)c1cccc2nsnc12)NCc1ccc(Cl)cc1 | -18% | 1.8µM*[quencher] | . | 39% | 7%
Cc1ccc(NCc2ccccc2OCc2ccccc2F)cc1 | -6% | -6% | 6% | 6% | 2%
CCS(=O)(=O)NCc1ccc2c(c1)cc(C)n2C | -7% | -2% | 5% | -8% | 1%
OCCN(CCO)c1nc(N2CCCCC2)c2nc(N(CCO)CCO)nc(N3CCCCC3)c2n1 | ? | 40µM*![fluorescent] | -19% | i | -8%
CC[C@H](C)[C@H](NC(=O)[C@H](CC(=O)O)NC(=O)[C@H](CC(C)C)NC(=O)[C@H](NC(C)=O)C(c1ccccc1)c1ccccc1)C(=O)N[C@H](C(=O)N[C@@H](Cc1c[nH]c2ccccc12)C(=O)O)[C@@H](C)CC | 0% | 2% | . | 7% | .
CSCC[C@H](NC(=O)[C@H](Cc1ccccc1)NC(=O)[C@H](Cc1cnc[nH]1)NC(=O)CNC(=O)[C@@H](NC(=O)[C@H](C)NC(=O)[C@H](Cc1c[nH]c2ccccc12)NC(=O)[C@H](CC(C)C)NC(=O)[C@H](CC(N)=O)NC(=O)CN)[C@@H](C)O)C(N)=O | 1% | -10% | . | 3% | .
O=[N+]([O-])c1ccccc1S(=O)(=O)NCCC1=CCCCC1 | -4% | 0% | 0% | 10µM* | -1%
CCCSc1ncc(Cl)c(C(=O)N(Cc2cccc(Cl)c2)C2CCS(=O)(=O)C2)n1 (centres undefined) | -1% | 9% | . | -4% | 1%
CN1c2ccccc2N(C)C1(C)c1ccccc1 | -4% | -5% | 1.3µM* | -6% | -4%
CC(=O)Nc1ccc(NC(=O)c2ccco2)cc1 | -6% | -2% | 4% | -4% | -4%
CCOC(=O)N1CC(C)N(/[N+]([O-])=N/Oc2ccc([N+](=O)[O-])cc2[N+](=O)[O-])CC1C (centres undefined) | -5% | -2% | . | -16% | .
CN(C)c1nc(=O)n(C2CCC(O)CC2)c(=O)n1C (centres undefined) | 0%[201 µM] | 0%[201 µM] | . | . | .
CC1(C)CC(=O)c2c(Cc3ccccc3)noc2C1 | -15% | -1% | 3% | ? | -6%
SMILES | TRb SRC2 PPI | TR SRC2 fluor cs | RGS12 GoLoco inh | Apoferritin bind | ERG-DNA inh
O=C(c1cc2sccc2n1Cc1ccccc1)N1CCCc2ccccc21 | 6% | -9% | -8% | 2% | -3%
C=C(C)C(=O)OCCOC(=O)C(=C)C | -1% | -2% | . | -3% | .
O=S(=O)(Nc1cccc(-c2ccc(N3CCCCCC3)nn2)c1)c1ccc(C(F)(F)F)cc1 | . | . | . | 1% | 7%
CCOC(=O)c1ccn(-c2nc(-c3cccc(OC)c3)cc(C(F)(F)F)n2)n1 | -10% | 0.0022µM*[quencher] | . | ? | 12%
CCCn1cc(S(=O)(=O)c2cccc(Cl)c2)c(=O)c2cc(F)c(N3CCOCC3)cc21 | 2% | 12% | . | ? | -5%
O=S(=O)(O)c1cc(O)c2c(N=Nc3ccc(Nc4ccccc4)c4c(S(=O)(=O)O)cccc34)cc(S(=O)(=O)O)cc2c1 | 15% | 20µM*[quencher] | . | . | .
O=C(O)CN(CCCN(CC(=O)O)CC(=O)O)CC(=O)O | 1%[201 µM] | -1%[201 µM] | . | . | .
Cc1cc(C(=O)O)ccc1N/C=C1\CCCC(C)C1=O (centres undefined) | 7% | -1% | 8% | -17% | -3%
Fc1ccc(-c2cc(-c3ccc(F)cc3)c3c(n2)-c2cc(F)ccc2OC3)cc1 | -3% | 18µM*[quencher] | . | 44% | -3%
Nn1c(SCC(=O)Nc2ccc3c(c2)OCO3)nnc1C1CCCCC1 | 3% | 0% | -8% | 5µM* | -1%
CC1CCCC(C)N1C(=O)Cn1cc(/C=C2/C(=O)Nc3ccccc32)c2ccccc21 (centres undefined) | 6% | -5% | 6.3µM* | ? | -3%
Cc1ccc(-c2cc3ncc4c(n3n2)-c2cc(F)ccc2OC4)cc1 | -6% | 25µM*[quencher] | . | 48% | 7%

Screening data: PubChem BioAssay, National Center for Advancing Translational Sciences (NCATS)
